{"source": "PubChem BioAssay AID1745845", "about": "(National Center for Advancing Translational Sciences (NCATS), 2022)", "note": "The whole screen tested about 360,000 compounds, of which about 2,600 (0.72%) were called active. Roughly 5% stayed inconclusive and do not appear here. Only a selection was taken, and actives are over-represented in it overall. A number with no mark means an inactive call. Calls come from the whole dose curve; as a rule, active = well fitted inhibition curve with a large enough effect; inconclusive = small, poorly fitted or top-dose-only effect; inactive = no such curve, though single readings can be large or run the other way."}
{"assay": "Primary qHTS for Inhibitors of ATXN expression; note: nearly all actives have a fitted effect of over 55% in size; note: potency is the fitted concentration of half-maximal effect; for activity change, negative = inhibition: % is set by controls: 0 for no effect and ±100 for the full control effect", "details": "HEK-293 ATXN2-luciferase reporter, luminescence, 24 h; series mostly up to 57 µM; activity change, negative = inhibition: at the top concentration", "source_text": "University of Utah School of Medicine, Salt Lake City, Utah\nSpinocerebellar ataxia type 2 (SCA2) is a multisystem neurodegenerative disease caused by a dominantly acting mutation leading to expansion of a polyQ domain in the ataxin-2 protein (ATXN2). SCA2 patients develop progressive ataxia and later lose function in other neuronal systems. Prominent parkinsonian signs develop in some patients. Like many neurodegenerative disorders, no symptomatic or disease-modifying treatments are known.\nThe primary objective of the proposed research is to identify compounds inhibiting ATXN2 expression and to test them for efficacy in SCA2 mouse models. We have developed a cell-based assay paired with an in vivo mouse model using identical luciferase expression constructs. This approach takes advantage of an ATXN2-luciferase transgene, with the luciferase gene flanked by the upstream and downstream portions of the ATXN2 gene. Here we describe a 5-7 dose quantitative high thoroughput screen (qHTS) for compounds lowering ATXN2 expression. We screened the NIH Molecular Libraries Small Molecule Repository (MLSMR) and NCGC's mechanistically annotated (MIPE) and drug repurposing (NPC) collections of compounds for lowering expression of an ATXN2-luciferase reporter in HEK-293 cells. The assay is a multiplexed cell viability assay to ensure target reduction in the absence of cytotoxicity. Secondary qHTS assays included a CMV-luciferase reporter expressed in HEK-293 cells as well as a biochemical assay using recombinant luciferase to detect inhibitors of the reporter enzyme. Compounds that inhibit ATXN2 expression but is not cytotoxic were selected for confirmatory and secondary screens.\nPROTOCOL TABLE (as described by Inglese J, Shamu CE and Guy RK. 2007)\nSEQUENCE No. (e.g., 1, 2, 3, etc.); […] (e.g., Cells, Incubation, Reagent, etc.); VALUE; DESCRIPTION.\n1; Cells; 4 uL; white, solid bottom, 1536-well Greiner assay plate.\n2; Incubation; 2 hr; 37 degree C in 5% humidified CO2.\n3; Compounds; 23 nL; Kalypsis pintool (Wako USA) equipped with a 1536-well pin head.\n4; Incubation; 24 hr; 37 degree C in 5% humidified CO2.\n5; Reagent; 1 uL; Gly-Phe-7-Amino-4-trifluoromethylcoumarin.\n6; Incubation; 30 min; 37 degree C in 5% humidified CO2.\n7; Detection; Fluorescence; ViewLux plate reader (PerkinElmer).\n8; Reagent; 3 uL; SteadyGlo luciferase solution (Promega).\n9; Incubation; 5 min; room temperature.\n10; Detection; Luminescence; ViewLux plate reader (PerkinElmer).\nNOTES (numbers refer to Sequence numbers above)\n1. S2 cells expressing ATXN2-luciferase reporter were suspended in phenol-red free DMEM and dispensed in assay plates using a Multidrop Combi dispenser (Thermo Fisher Scientific).\n2. Assay plates were incubated. Evaporation was prevented by covering assay plates with metal lids containing holes to allow gas diffusion.\n3. Compounds were added in a dose response manner with the final concentrations of 57, 11.4, 2.28, 0.46, 0.091, 0.018, 0.0037 uM. Vehicle-only plates, with DMSO being pin-transferred to columns 5-48, were inserted uniformly at the beginning and the end of each library to monitor and record any shifts in assay performance.\n5. 125 uM Gly-Phe-7-Amino-4-trifluoromethylcoumarin (MP Biomedicals) working concentration was used at a final concentration of 25 uM.\n7. To assess cell viability; the assay plates were read using the ViewLux high-throughput CCD imager (PerkinElmer), wherein single end-point fluorescence measurement was acquired (excitation 405/10; emission 540/25 nm).\n8. Detection reagent SteadyGlo Luciferase (Promega) was added to the assay plate.\n10. Luminescence is then measured on the ViewLux imager equipped with a clear emission filter using a 2 sec exposure. All screening operations were performed on a fully integrated robotic system (Kalypsys) containing one RX-130 and two RX-90 anthropomorphic robotic arms (Staubli).\n[…]"}
{"molecule": "O=c1[nH]c2ccccc2n1C1CCN(C(c2ccnc3ccccc23)c2nnnn2Cc2ccccc2)CC1", "note": "(stereo not given)", "activity change, negative = inhibition": "0%"}
{"molecule": "COc1cc(C(=O)N2Cc3ccc(Br)cc3-n3nncc3C2)cc(OC)c1OC", "activity change, negative = inhibition": "7.09%"}
{"molecule": "CC(Cc1ccccc1)NCCC(c1ccccc1)c1ccccc1", "note": "(stereo not given)", "Potency": "28.2 µM (active)"}
{"molecule": "CCCn1c(C(=O)c2ccccc2OC)nc2ccccc21", "activity change, negative = inhibition": "1.9%"}
{"molecule": "O=C(O)COc1ccccc1/C=C1\\C(=O)NC(=O)N(CCC2=CCCCC2)C1=O", "activity change, negative = inhibition": "6.1%"}
{"molecule": "CC(Cc1ccccc1)NC=O", "note": "(stereo not given)", "activity change, negative = inhibition": "7.92%"}
{"molecule": "O=S(=O)(O)C(F)(F)C(F)(F)C(F)(F)C(F)(F)F", "activity change, negative = inhibition": "3.26% [at 116 µM]"}
{"molecule": "Oc1ccc2c3c1OC1[C@H](O)CC[C@@]4(O)[C@@H](C2)N(CC2CC2)CC[C@]314", "note": "(stereo not given in full)", "Potency": "inactive"}
{"molecule": "CC(C)=C[C@@H]1[C@@H](C(=O)OCc2coc(Cc3ccccc3)c2)C1(C)C", "activity change, negative = inhibition": "-1.03%"}
{"molecule": "COc1cccc(C(c2nnnn2-c2ccc3c(c2)OCCO3)N2CCC3(CC2)C(=O)NCN3c2ccccc2)c1OC", "note": "(stereo not given)", "activity change, negative = inhibition": "-36.2%"}
{"molecule": "COC1C(O)C(C)OC(OC2CCC3(C=O)C(CCC4C3CCC3(C)C(C5=CC(=O)OC5)CCC43O)C2)C1O", "note": "(stereo not given)", "activity change, negative = inhibition": "-78.8%"}
{"molecule": "CNC(=S)N/N=C1\\C2CN3CCN(C2)CC1(c1ccccc1)C3", "activity change, negative = inhibition": "1.34%"}
{"molecule": "CSCCC(c1nnnn1C(C)(C)C)N1CCC(n2c(=O)[nH]c3ccccc32)CC1", "note": "(stereo not given)", "activity change, negative = inhibition": "-18.6%"}
{"molecule": "CC(=O)NC(=O)NC(C)Cc1ccccc1", "note": "(stereo not given)", "activity change, negative = inhibition": "2.01%"}
{"molecule": "O=P(OC1=CCCCC1)(c1ccccc1)c1ccccc1", "activity change, negative = inhibition": "-7.03%"}
{"molecule": "O=C(N/N=C/c1ccc([N+](=O)[O-])o1)c1cc([N+](=O)[O-])cc([N+](=O)[O-])c1O", "activity change, negative = inhibition": "4.24%"}
{"molecule": "O=C1NC(=O)N(c2ccc(F)cc2)C(=O)/C1=C/c1ccc2c(c1)CCCN2Cc1ccccc1", "activity change, negative = inhibition": "-11.9%"}
{"molecule": "COC(=O)C1=C(c2ccc(OCc3ccccc3)cc2)C[C@@H]2CC[C@H]1N2C(=O)NCc1ccc(Cl)cc1", "activity change, negative = inhibition": "-22.2%"}
{"molecule": "CCCOC(=O)c1cncn1C(C)c1ccccc1", "note": "(stereo not given)", "activity change, negative = inhibition": "9.45%"}
{"molecule": "CCC(C)(O)C(=O)OC1C(=O)OC2CC3C(C)=CC(=O)C(O)C3(C)C3C4(O)OCC23C1C(C)C4O", "note": "(stereo not given)", "Potency": "0.168 µM (active)"}
{"molecule": "C[C@]12CCC3C(CC[C@H]4C[C@@H](O)CC[C@]34C)C1CC[C@@H]2O", "note": "(stereo not given in full)", "activity change, negative = inhibition": "-11.2%"}
{"molecule": "S=C(NCCc1ccccc1)N1Cc2cc(N3CCOCC3)ccc2-n2nncc2C1", "activity change, negative = inhibition": "-12.2%"}
{"molecule": "CC1N=C(N)OC1c1ccccc1", "note": "(stereo not given)", "activity change, negative = inhibition": "7.78% [at 116 µM]"}
{"molecule": "CC(=Cc1csc(C)n1)[C@@H]1C[C@H]2O[C@]2(C)CCC[C@H](C)[C@@H](O)[C@@H](C)C(=O)C(C)(C)[C@@H](O)CC(=O)O1", "activity change, negative = inhibition": "-17.3%"}
{"molecule": "O=c1[nH]c2ccccc2n1C1CCN(C(c2ccccc2)c2nnnn2Cc2ccccc2)CC1", "note": "(stereo not given)", "Potency": "25.1 µM (active)"}
{"molecule": "Cc1ncsc1CCCl", "activity change, negative = inhibition": "11.9%"}
{"molecule": "O=C1NC(=O)N(CCc2ccc(F)cc2)C(=O)/C1=C/C=C/c1ccccc1", "Potency": "10 µM (active)"}
{"molecule": "Cc1cccc(Cn2cccc(C(=O)Nc3ccc4c(c3)OCCO4)c2=O)c1", "activity change, negative = inhibition": "-24.9%"}
{"molecule": "O=C(NC1CCCCC1)N1Cc2cc(N3CCCCC3)ccc2-n2nncc2C1", "activity change, negative = inhibition": "2.55%"}
{"molecule": "COC(=O)C1=C(c2ccc(OCc3ccccc3)cc2)C[C@@H]2CC[C@H]1N2C(=O)NCc1cccc(F)c1", "activity change, negative = inhibition": "-10.1%"}
{"molecule": "CC1=C(C(=O)O)N2C(=O)[C@@H](N)[C@H]2SC1", "activity change, negative = inhibition": "1.93% [at 25.6 µM]"}
{"molecule": "CCCCC1C(=O)NC(=O)N(C2CCCCC2)C1=O", "note": "(stereo not given)", "activity change, negative = inhibition": "10.8%"}
{"molecule": "CC[N+]1(CCOC(=O)C(O)(c2ccccc2)c2ccccc2)CCCCC1", "activity change, negative = inhibition": "25.5%"}
{"molecule": "CCOC(=O)[C@]12Cc3ccccc3[C@H]1N(C1CCCCC1)C(=O)c1cc(OC)ccc12", "Potency": "7.94 µM (active)"}
{"molecule": "NCCc1ccc(S(=O)(=O)F)cc1", "activity change, negative = inhibition": "1.91%"}
{"molecule": "CCOC(=O)[C@]12Cc3cc(OC)ccc3[C@H]1N(C(C)C)C(=O)c1ccccc12", "Potency": "17.8 µM (active)"}
{"molecule": "CO[C@]12CC[C@@]3(C[C@@H]1[C@](C)(O)C(C)(C)C)[C@@H]1Cc4ccc(O)c5c4[C@@]3(CCN1CC1CC1)[C@H]2O5", "Potency": "35.5 µM (active)"}
{"molecule": "C[C@]12CC[C@H](O)C[C@H]1CC[C@@H]1C2CC[C@]2(C)[C@@H](C3=CC(=O)OC3)[C@@H](O)C[C@]12O", "note": "(stereo not given in full)", "Potency": "2 µM (active)"}
{"molecule": "COC(=O)CN(CCCl)P1(=O)OCCCN1CCCl", "note": "(stereo not given)", "activity change, negative = inhibition": "3.04%"}
{"molecule": "O=C(NCC1=C(c2ccc3ccccc3c2)C[C@@H]2CC[C@H]1N2Cc1ccco1)c1cccs1", "activity change, negative = inhibition": "-20.2%"}
